# Results taken from the supplement of paper PMC10037445.
# The full ranking holds about 2,900 compounds; the median of “NF-kB SEAP reporter activity, fold change vs agonist alone” is about 0.99, and the highest 2% start at about 2.6. The list comes from a sample in which the highest values are over-represented; it also holds similar structures and randomly drawn compounds.
# Columns and labels:
# RAW-Dual [1] = assay: NF-kB SEAP reporter activity, fold change vs agonist alone; higher = enhanced NF-kB activity; conditions: library stock concentration (final ~1000-fold dilution): 10 mM
# In short: (§1)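 Supernatant from RAW-Dual macrophages was read after 20 hours for IRF by QuantiLuc luminescence and for NF-κB by QuantiBlue absorbance at 620 nm. The cells (50,000 cells/well in DMEM, 384-well plates, 37 °C, 5% CO2) had received 50 nL of library stock by pin tool and, 1 h later, a PRR agonist. Reporter activity is expressed relative to agonist-alone wells as fold change, and wells were flagged cytotoxic if IncuCyte confluency was under 70% of agonist controls in both mask sets.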
# RAW-Dual [2] = assay: NF-kB SEAP reporter activity, fold change vs agonist alone; cytotoxicity flag (confluency mask): not cytotoxic; higher = enhanced NF-kB activity
# In short: as §1
# RAW-Dual [3] = assay: NF-kB SEAP reporter activity, fold change vs agonist alone; cytotoxicity flag (confluency mask): cytotoxic (confluency <70% of control); higher = enhanced NF-kB activity
# In short: as §1
# [4] = cytotoxicity flag (confluency mask): not cytotoxic, agonist: Imiquimod (TLR7) […]
# [5] = cytotoxicity flag (confluency mask): not cytotoxic, agonist: MPLA (TLR4) […]
# [6] = agonist: ODN 1826 (TLR9) 0.5 ug/mL
# [7] = agonist: Pam2CSK4 (TLR2/6) 0.1 ug/mL
# [8] = agonist: Pam3CSK4 (TLR2/1) 0.1 ug/mL
# [9] = cytotoxicity flag (confluency mask): cytotoxic (confluency <70% of control), agonist: Imiquimod (TLR7) […]
# [10] = cytotoxicity flag (confluency mask): cytotoxic (confluency <70% of control), agonist: MPLA (TLR4) […]
smiles,measurement,setting,value
O=C(c1cn(Cc2cncn2Cc2ccc(Br)cc2)cc1-c1cccc2ccccc12)N1CCOCC1,NF-kB SEAP reporter activity,RAW-Dual [1]; [4],1.35
same,NF-kB SEAP reporter activity,RAW-Dual [1]; [5],1.46
O=C(c1cn(Cc2cncn2Cc2ccc(Br)cc2)cc1-c1cccc2ccccc12)N1CCOCC1 (library stock concentration (final ~1000-fold dilution): 10 mM),NF-kB SEAP reporter activity,RAW-Dual [2]; agonist: LPS (TLR4) 0.1 ug/mL,2.82
same,NF-kB SEAP reporter activity,RAW-Dual [2]; [6],1.54
same,NF-kB SEAP reporter activity,RAW-Dual [2]; [7],0.96
same,NF-kB SEAP reporter activity,RAW-Dual [2]; [8],1.16
O=C1NC(=O)C(c2cn3c4c(cccc24)CCC3)C1c1c[nH]c2ccccc12 (centres undefined) (library stock concentration (final ~1000-fold dilution): 10 mM),NF-kB SEAP reporter activity,RAW-Dual [2]; agonist: LPS (TLR4) 0.1 ug/mL,3.41
same,NF-kB SEAP reporter activity,RAW-Dual [2]; [6],2.7
same,NF-kB SEAP reporter activity,RAW-Dual [2]; [7],1.49
same,NF-kB SEAP reporter activity,RAW-Dual [2]; [8],1.4
O=C1NC(=O)C(c2cn3c4c(cccc24)CCC3)C1c1c[nH]c2ccccc12 (centres undefined),NF-kB SEAP reporter activity,RAW-Dual [1]; [4],2.44
same,NF-kB SEAP reporter activity,RAW-Dual [1]; [5],1.84
Cl.Clc1cccc(-c2nnnn2Cc2cccnc2)c1Cl (library stock concentration (final ~1000-fold dilution): 10 mM),NF-kB SEAP reporter activity,RAW-Dual [2]; agonist: LPS (TLR4) 0.1 ug/mL,1.07
same,NF-kB SEAP reporter activity,RAW-Dual [2]; [6],0.95
same,NF-kB SEAP reporter activity,RAW-Dual [2]; [7],1.04
same,NF-kB SEAP reporter activity,RAW-Dual [2]; [8],0.958
Cl.Clc1cccc(-c2nnnn2Cc2cccnc2)c1Cl,NF-kB SEAP reporter activity,RAW-Dual [1]; [4],1
same,NF-kB SEAP reporter activity,RAW-Dual [1]; [5],1.06
CC1COC2Cn3cc(C(=O)NCc4ccc(F)cc4F)c(=O)c(O)c3C(=O)N12 (centres undefined),NF-kB SEAP reporter activity,RAW-Dual [1]; [4],0.969
same,NF-kB SEAP reporter activity,RAW-Dual [1]; [5],1.11
CC1COC2Cn3cc(C(=O)NCc4ccc(F)cc4F)c(=O)c(O)c3C(=O)N12 (centres undefined) (library stock concentration (final ~1000-fold dilution): 10 mM),NF-kB SEAP reporter activity,RAW-Dual [2]; agonist: LPS (TLR4) 0.1 ug/mL,1.38
same,NF-kB SEAP reporter activity,RAW-Dual [2]; [6],1.03
same,NF-kB SEAP reporter activity,RAW-Dual [2]; [7],0.808
same,NF-kB SEAP reporter activity,RAW-Dual [2]; [8],0.866
COc1cc(C(=O)NC2CCN(C)CC2)ccc1Nc1ncc2c(n1)N(C1CCCC1)CC(F)(F)C(=O)N2C (library stock concentration (final ~1000-fold dilution): 10 mM),NF-kB SEAP reporter activity,RAW-Dual [3]; agonist: LPS (TLR4) 0.1 ug/mL,5.16
same,NF-kB SEAP reporter activity,RAW-Dual [3]; [6],0.745
same,NF-kB SEAP reporter activity,RAW-Dual [3]; [7],1.3
same,NF-kB SEAP reporter activity,RAW-Dual [3]; [8],3.04
COc1cc(OC2CCN(C)CC2)ccc1Nc1ncc2c(n1)n(C1CCCC1)c(=O)n2C,NF-kB SEAP reporter activity,RAW-Dual [1]; [4],1.11
same,NF-kB SEAP reporter activity,RAW-Dual [1]; [5],0.875
Cc1cc(Nc2ncc3c(n2)N(C)C(=O)N(c2cc(NC(=O)c4cccc(C(F)(F)F)c4)ccc2C)C3)n(C)n1 (library stock concentration (final ~1000-fold dilution): 10 mM),NF-kB SEAP reporter activity,RAW-Dual [3]; agonist: LPS (TLR4) 0.1 ug/mL,0.283
same,NF-kB SEAP reporter activity,RAW-Dual [3]; [6],0.186
same,NF-kB SEAP reporter activity,RAW-Dual [3]; [7],0.0623
same,NF-kB SEAP reporter activity,RAW-Dual [3]; [8],0.124
CCC1C(=O)N(C)c2cnc(Nc3ccc(C(=O)NC4CCC(N5CCN(CC6CC6)CC5)CC4)cc3OC)nc2N1C(C)C (centres undefined) (library stock concentration (final ~1000-fold dilution): 10 mM),NF-kB SEAP reporter activity,RAW-Dual [2]; agonist: LPS (TLR4) 0.1 ug/mL,5.71
same,NF-kB SEAP reporter activity,RAW-Dual [2]; [6],0.977
same,NF-kB SEAP reporter activity,RAW-Dual [2]; [7],1.95
same,NF-kB SEAP reporter activity,RAW-Dual [2]; [8],0.886
CCC1C(=O)N(C)c2cnc(Nc3ccc(C(=O)NC4CCC(N5CCN(CC6CC6)CC5)CC4)cc3OC)nc2N1C(C)C (centres undefined),NF-kB SEAP reporter activity,RAW-Dual [1]; [4],0.55
same,NF-kB SEAP reporter activity,RAW-Dual [1]; [5],0.684
CCC1C(=O)N(C)c2cnc(Nc3ccc(C(=O)NC4CCN(C)CC4)cc3OC)nc2N1C1CCCC1 (centres undefined) (library stock concentration (final ~1000-fold dilution): 10 mM),NF-kB SEAP reporter activity,RAW-Dual [3]; agonist: LPS (TLR4) 0.1 ug/mL,0.276
same,NF-kB SEAP reporter activity,RAW-Dual [3]; [6],1.3
same,NF-kB SEAP reporter activity,RAW-Dual [3]; [7],1.54
same,NF-kB SEAP reporter activity,RAW-Dual [3]; [8],3.64
COc1cc(C(=O)NC2CCN(C)CC2)ccc1Nc1ncc2c(n1)N(C1CCCC1)CC(F)(F)C(=O)N2C,NF-kB SEAP reporter activity,RAW-Dual [1]; [9],1.71
same,NF-kB SEAP reporter activity,RAW-Dual [1]; [10],2.85
C=CC(=O)Nc1cccc(Nc2nc(Nc3ccc(NC4CN(CCF)C4)cc3OC)ncc2C(F)(F)F)c1,NF-kB SEAP reporter activity,RAW-Dual [1]; [4],1.26
same,NF-kB SEAP reporter activity,RAW-Dual [1]; [5],1.53
CCC(=O)Nc1cccc(Oc2nc(Nc3ccc(N4CCN(C)CC4)cc3OC)ncc2Cl)c1,NF-kB SEAP reporter activity,RAW-Dual [1]; [9],1.1
same,NF-kB SEAP reporter activity,RAW-Dual [1]; [10],1.7
CCC1C(=O)N(C)c2cnc(Nc3ccc(C(=O)NC4CCN(C)CC4)cc3OC)nc2N1C1CCCC1 (centres undefined),NF-kB SEAP reporter activity,RAW-Dual [1]; [9],2.21
same,NF-kB SEAP reporter activity,RAW-Dual [1]; [10],0.949
C=CC(=O)Nc1cccc(Nc2nc(Nc3ccc(NC4CN(CCF)C4)cc3OC)ncc2C(F)(F)F)c1 (library stock concentration (final ~1000-fold dilution): 10 mM),NF-kB SEAP reporter activity,RAW-Dual [2]; agonist: LPS (TLR4) 0.1 ug/mL,0.561
same,NF-kB SEAP reporter activity,RAW-Dual [2]; [6],0.536
same,NF-kB SEAP reporter activity,RAW-Dual [2]; [7],0.359
same,NF-kB SEAP reporter activity,RAW-Dual [2]; [8],0.725
COc1cc(OC2CCN(C)CC2)ccc1Nc1ncc2c(n1)n(C1CCCC1)c(=O)n2C (library stock concentration (final ~1000-fold dilution): 10 mM),NF-kB SEAP reporter activity,RAW-Dual [2]; agonist: LPS (TLR4) 0.1 ug/mL,1.17
same,NF-kB SEAP reporter activity,RAW-Dual [2]; [6],0.955
same,NF-kB SEAP reporter activity,RAW-Dual [2]; [7],0.964
same,NF-kB SEAP reporter activity,RAW-Dual [2]; [8],1.16
Cc1cc(Nc2ncc3c(n2)N(C)C(=O)N(c2cc(NC(=O)c4cccc(C(F)(F)F)c4)ccc2C)C3)n(C)n1,NF-kB SEAP reporter activity,RAW-Dual [1]; [9],0.128
same,NF-kB SEAP reporter activity,RAW-Dual [1]; [10],0.265
CCC(=O)Nc1cccc(Oc2nc(Nc3ccc(N4CCN(C)CC4)cc3OC)ncc2Cl)c1 (library stock concentration (final ~1000-fold dilution): 10 mM),NF-kB SEAP reporter activity,RAW-Dual [3]; agonist: LPS (TLR4) 0.1 ug/mL,1.65
same,NF-kB SEAP reporter activity,RAW-Dual [3]; [6],0.875
same,NF-kB SEAP reporter activity,RAW-Dual [3]; [7],0.603
same,NF-kB SEAP reporter activity,RAW-Dual [3]; [8],1.02
Cl.Cl.OCCN1CCN(CC/C=C2/c3ccccc3Sc3ccc(C(F)(F)F)cc32)CC1,NF-kB SEAP reporter activity,RAW-Dual [1]; [9],1.58
same,NF-kB SEAP reporter activity,RAW-Dual [1]; [10],0.876
Cl.Cl.OCCN1CCN(CC/C=C2/c3ccccc3Sc3ccc(C(F)(F)F)cc32)CC1 (library stock concentration (final ~1000-fold dilution): 10 mM),NF-kB SEAP reporter activity,RAW-Dual [3]; agonist: LPS (TLR4) 0.1 ug/mL,0.443
same,NF-kB SEAP reporter activity,RAW-Dual [3]; [6],0.412
same,NF-kB SEAP reporter activity,RAW-Dual [3]; [7],0.431
same,NF-kB SEAP reporter activity,RAW-Dual [3]; [8],0.63
CC(=O)OC12COC1CC(O)C1(C)C(=O)C(O)C3=C(C)C(OC(=O)C(O)C(NC(=O)OC(C)(C)C)c4ccccc4)CC(O)(C(OC(=O)c4ccccc4)C21)C3(C)C (centres undefined),NF-kB SEAP reporter activity,RAW-Dual [1]; [4],1.14
same,NF-kB SEAP reporter activity,RAW-Dual [1]; [5],1.24
